Results: PubChem BioAssay
Calls of active or inactive are those of the source. Unless noted, no rule for the calls is given here.

How the values were obtained:
[1] = HepG2 liver cancer cell viability effects, profiling panel, resazurin fluorescence, 24 h, PK04 Diversity Set (AID 1172); settings: higher = more signal
[2] = basal S. cerevisiae growth modulation, no modifier, primary screen, OD600, strain BY4716, 24 h, basal condition (AID 1173); settings: OD600, 24 h, higher = more signal, called active from +8 up or from −8 down
[3] = MM1S myeloma cell viability, profiling panel, resazurin fluorescence, basal, 24 h, PK04 Diversity Set (AID 1174); settings: higher = more signal, called active from +8 up or from −8 down;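 also: MM1S multiple myeloma cell line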
[4] = biological target: Dihydroorotate dehydrogenase (quinone), mitochondrial (Plasmodium falciparum (isolate 3D7)) (UniProt Q08210); assay: PfDHODH enzyme inhibitors, primary screen, biochemical, C-terminal His tag, absorbance 600 nm (AID 1175); settings: DCIP absorbance 600 nm, higher = more signal, called active from +8 up or from −8 down;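 also: recombinant parasite enzyme with a five histidine tag at its C terminus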
[5] = P. aeruginosa biofilm formation inhibitors, primary screen, strain PAO1, LB-PBS medium, absorbance 600 nm (AID 1176); settings: P. aeruginosa PAO1 growth/biofilm, A600, 12 h; higher = more signal
[6] = S. cerevisiae RM11-1a growth modifiers, primary screen, strain RM11-1a, OD600, basal, 24 h (AID 1177); settings: OD600, 24 h, higher = more signal, called active from +8 up or from −8 down;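 also: cultures grown under basal conditions with no added stressor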
[7] = E. coli acrAB mutant growth effects, primary screen, E. coli filamentation inducers, strain DRC39, OD650, 24 h (AID 1178); settings: higher = more signal, called active from +8 up or from −8 down;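 also: growth measured as culture turbidity by optical density at 650 nm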
[8] = E. coli acrAB mutant growth effects, primary screen, E. coli filamentation inducers, strain DRC39, OD650, 48 h (AID 1179);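 also: screen aims at cell division blockers that make cells filament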; settings: E. coli DRC39 delta-acrAB growth, higher = more signal, called active from +8 up or from −8 down
[9] = RPMI8226 myeloma cell viability, profiling panel, resazurin fluorescence, basal, 24 h, PK04 Diversity Set (AID 1180); settings: higher = more signal;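 also: RPMI8826 multiple myeloma cell line at 5000 cells per well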
[10] = biological target: E3 ubiquitin-protein ligase XIAP (Homo sapiens) (UniProt P98170); assay: XIAP binders, primary screen, biophysical, small-molecule microarray, fluorescence 635 nm (AID 1181); settings: small-molecule microarray binding, higher = more signal;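 also: score merges 667 nm emission and signal to noise over triplicate slides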
[11] = system: XIP peptide (Xip251-270) binding; assay: small-molecule binders of XIP peptide, primary screen, biochemical, small-molecule microarray, fluorescence 635/667 nm, 0.1 µg/mL protein (AID 1182); settings: fluorescent protein binding, 635 nm, higher = more signal, called active from +8 up or from −8 down
XIP peptide (Xip251-270) = assay: small-molecule binders of XIP peptide, primary screen, biochemical, small-molecule microarray, fluorescence 635/667 nm, 0.5 µg/mL protein (AID 1183); settings: small-molecule microarray binding, fluorescence 635 nm; higher = more signal
[12] = Plasmodium falciparum growth inhibition, primary screen, strain 3D7, DAPI fluorescence, 100 nL (AID 1184);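 also: parasites grown inside human red blood cells in medium with human serum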; settings: P. falciparum 3D7 growth, 3 d, higher = more signal
[13] = biological target: Homeobox protein Hox-A13 (Mus musculus) (UniProt Q62424); assay: inhibitors of HoxA13-DNA binding, primary screen, biochemical, fluorescence polarization, labeled oligonucleotide (AID 1185); settings: 15 min, higher = more signal, called active from +8 up or from −8 down
[14] = inhibitors of hydroxyurea-induced Chk1 phosphorylation, primary screen, imaging, HeLa, phospho-Chk1 antibody, percent positive cells (AID 1186); settings: hydroxyurea-induced phospho-Chk1 immunofluorescence imaging, higher = more signal
[15] = inhibitors of hydroxyurea-induced Chk1 phosphorylation, primary screen, imaging, HeLa, phospho-Chk1 nuclear intensity (AID 1187); settings: hydroxyurea-induced phospho-Chk1 immunofluorescence imaging, higher = more signal

E3 ubiquitin-protein ligase XIAP (Homo sapiens), sequence (P98170 whole entry, looked up): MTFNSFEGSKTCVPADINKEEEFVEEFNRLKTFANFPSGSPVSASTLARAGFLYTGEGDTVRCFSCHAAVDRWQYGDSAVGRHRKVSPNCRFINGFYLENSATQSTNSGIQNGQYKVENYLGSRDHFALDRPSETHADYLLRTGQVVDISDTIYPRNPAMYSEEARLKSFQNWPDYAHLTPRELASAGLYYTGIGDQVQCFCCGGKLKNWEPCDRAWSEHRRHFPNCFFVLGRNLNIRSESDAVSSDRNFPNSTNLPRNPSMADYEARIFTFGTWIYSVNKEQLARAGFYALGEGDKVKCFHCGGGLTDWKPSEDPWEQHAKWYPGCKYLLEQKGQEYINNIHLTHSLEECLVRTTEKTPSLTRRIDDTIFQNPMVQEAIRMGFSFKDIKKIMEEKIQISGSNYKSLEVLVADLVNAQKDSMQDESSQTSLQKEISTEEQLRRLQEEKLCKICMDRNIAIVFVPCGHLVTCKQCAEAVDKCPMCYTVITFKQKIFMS
Homeobox protein Hox-A13 (Mus musculus), sequence (Q62424 whole entry, looked up): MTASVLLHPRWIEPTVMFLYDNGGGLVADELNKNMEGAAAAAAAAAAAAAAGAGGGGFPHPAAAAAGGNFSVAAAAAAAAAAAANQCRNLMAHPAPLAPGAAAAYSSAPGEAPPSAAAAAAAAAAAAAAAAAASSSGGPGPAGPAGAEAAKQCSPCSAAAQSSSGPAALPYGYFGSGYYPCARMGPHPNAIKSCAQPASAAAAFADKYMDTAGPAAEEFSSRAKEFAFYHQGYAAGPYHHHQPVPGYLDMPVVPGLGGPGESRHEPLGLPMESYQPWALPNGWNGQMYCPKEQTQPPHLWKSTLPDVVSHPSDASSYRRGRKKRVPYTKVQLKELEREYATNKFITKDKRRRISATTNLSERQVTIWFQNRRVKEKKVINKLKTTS
Dihydroorotate dehydrogenase (quinone), mitochondrial (Plasmodium falciparum (isolate 3D7)), sequence (Q08210 whole entry, looked up): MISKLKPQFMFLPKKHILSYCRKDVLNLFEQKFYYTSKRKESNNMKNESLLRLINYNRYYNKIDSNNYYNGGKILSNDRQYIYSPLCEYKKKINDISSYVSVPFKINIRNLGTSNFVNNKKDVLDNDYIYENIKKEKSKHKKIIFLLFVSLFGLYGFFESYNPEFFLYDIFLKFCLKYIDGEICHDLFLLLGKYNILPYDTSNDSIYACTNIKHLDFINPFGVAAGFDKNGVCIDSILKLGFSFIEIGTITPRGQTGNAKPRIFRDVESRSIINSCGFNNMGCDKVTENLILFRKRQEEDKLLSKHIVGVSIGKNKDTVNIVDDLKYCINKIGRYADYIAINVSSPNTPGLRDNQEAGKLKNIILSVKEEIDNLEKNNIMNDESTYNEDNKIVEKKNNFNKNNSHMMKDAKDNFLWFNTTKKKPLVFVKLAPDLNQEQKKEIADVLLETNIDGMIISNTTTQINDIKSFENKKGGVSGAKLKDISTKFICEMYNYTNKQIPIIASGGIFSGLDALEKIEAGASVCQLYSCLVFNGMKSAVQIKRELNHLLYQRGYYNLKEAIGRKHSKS

SMILES | z-score [1] | z-score [2] | z-score [3] | composite z-score [4] | z-score [5] | z-score [6] | z-score [7] | z-score [8] | z-score [9] | composite z-score [10] | composite z-score [11] | composite z-score (XIP peptide (Xip251-270)) | z-score [12] | z-score [13] | z-score [14] | z-score [15]
C[C@H]1NC(=O)[C@@]23C(=O)N[C@@H](Cc4ccccc4)C2[C@H](C)[C@@]2(C)O[C@H]2C3/C=C/C/C=C\CNC(=O)[C@@H]2CCCN2C1=O (stereo partly drawn) | 0.23 | -0.704 (inactive) | 0.607 (inactive) | -1.43 (inactive) | -0.0126 (inactive) | -0.0532 (inactive) | 0.901 (inactive) | 0.534 (inactive) | 1.14 | 0.0049 | 0.091 (inactive) | 0.667 | 0.91 | -3.78 (inactive) | 0.237 (inactive) | 0.087 (inactive)
COC(=O)[C@@]1(Cc2ccc(OC)cc2)[C@H]2c3cc(C(=O)N(C)C)n(CCc4ccccn4)c3C[C@H]2CN1C(=O)c1ccccc1 | -1.31 | 2.55 (inactive) | -2.34 (inactive) | -0.0595 (inactive) | 0.908 (inactive) | 1.51 (inactive) | -1.2 (inactive) | -0.655 (inactive) | -1.93 | 0.264 | -0.312 (inactive) | -0.7 | -1.52 | -2.39 (inactive) | 0.808 (inactive) | 0.0643 (inactive)
O=C(NCCO)C1=C[C@H](Oc2ccccc2I)[C@@H](O)[C@H](N(Cc2ccco2)C(=O)Cc2ccccc2)C1 | -1.23 | -0.279 (inactive) | -0.123 (inactive) | 1.06 (inactive) | -0.848 (inactive) | 0.552 (inactive) | -0.49 (inactive) | -0.666 (inactive) | -0.328 | -0.052 | 0.143 (inactive) | -1.13 | -1.32 | -2.48 (inactive) | 0.0831 (inactive) | 0.304 (inactive)
C=C(COC)/C(=C/C[C@@H](OC(C)=O)c1ccc(OCCO)cc1)c1cnc2ccccc2c1 | 0.638 | -1.39 (inactive) | 0.748 (inactive) | -5.97 (inactive) | -0.128 (inactive) | -1.49 (inactive) | 1.06 (inactive) | 0.968 (inactive) | 0.371 | 0.241 | -0.263 (inactive) | 0.554 | -3.23 | -6.01 (inactive) | 0.136 (inactive) | -0.201 (inactive)
Oc1ccc2cc[n+](Cc3sc4ccccc4c3Cl)cc2c1 | -1.23 | -0.225 (inactive) | -1.42 (inactive) | -0.427 (inactive) | -0.0748 (inactive) | 0.474 (inactive) | -0.257 (inactive) | -0.952 (inactive) | -0.624 | -0.0095 | 0.558 (inactive) | 0.904 | -1.11 | -4.76 (inactive) | -0.0224 (inactive) | -0.106 (inactive)
O=C(CS)NCCCCCCNC(=O)[C@@H]1C[C@@H]2C(=O)N[C@@H](Cc3ccccc3)C(=O)N2[C@@H]1c1cccc(OCCO)c1 | 0.531 | 0.49 (inactive) | -0.137 (inactive) | -0.0547 (inactive) | 0.255 (inactive) | 0.0598 (inactive) | 0.051 (inactive) | 0.0288 (inactive) | -0.549 | 0.0264 | 0.644 (inactive) | 0.763 | 1.17 | -2.64 (inactive) | 0.835 (inactive) | 1.17 (inactive)
CCOC(=O)C[C@H]1[C@H](OC(=O)c2ccc(C(=O)c3ccccc3)cc2)[C@@H](NC(=O)c2ccccc2)c2cc(OCCCO)ccc2N1C(=O)Cc1ccc(OC)cc1 | 0.844 | 0.0931 (inactive) | 0.399 (inactive) | 0.107 (inactive) | 0.62 (inactive) | 0.17 (inactive) | 0.722 (inactive) | 0.419 (inactive) | 0.702 | -0.102 | -0.0614 (inactive) | 0.511 | 0.4 | -1.99 (inactive) | 0.119 (inactive) | 0.134 (inactive)
CC(C)OC(=O)C=C1C[C@@H](c2ccccn2)O[C@@H](c2ccccn2)O1 | -0.802 | -1.97 (inactive) | -0.377 (inactive) | 0.409 (inactive) | 0.0362 (inactive) | -0.391 (inactive) | -0.471 (inactive) | 0.115 (inactive) | -0.474 | 0.462 | 1.4 (inactive) | -0.0957 | -0.929 | -5.67 (inactive) | 0.367 (inactive) | 0.129 (inactive)
C=C(CCCC)/C(=C/C[C@@H](OC(=O)c1ccncc1)c1ccc(OCCO)cc1)c1cc(C(=O)OC)ccc1OC | 0.691 | 1.1 (inactive) | 0.234 (inactive) | -0.265 (inactive) | -0.39 (inactive) | 0.826 (inactive) | 0.885 (inactive) | 0.868 (inactive) | 0.572 | -0.141 | 0.35 (inactive) | 0.565 | -2.8 | -3.62 (inactive) | -0.377 (inactive) | 0.106 (inactive)
C=C(CC1([C@@H](NP(=O)(c2ccccc2)c2ccccc2)[C@H]2C[C@@H]2CCCC)CC1)c1ccccc1 | 2.02 | 1.06 (inactive) | 1.07 (inactive) | -0.424 (inactive) | 0.812 (inactive) | 0.753 (inactive) | -0.167 (inactive) | -0.821 (inactive) | 3.34 | -0.167 | -0.0402 (inactive) | 0.143 | -0.548 | -2.33 (inactive) | 0.779 (inactive) | 1.12 (inactive)
CCOC(=O)C1=C[C@@H](C(C)(C)C)N(S(=O)(=O)c2ccc(C)cc2)[C@H]1c1ccc(F)cc1 | -0.457 | 2.32 (inactive) | -0.544 (inactive) | 0.412 (inactive) | -0.116 (inactive) | 1.78 (inactive) | -0.731 (inactive) | -0.791 (inactive) | -2.36 | -0.02 | 0.475 (inactive) | 0.106 | -1.92 | -0.636 (inactive) | -0.324 (inactive) | -0.725 (inactive)
COC(=O)C(CC#Cc1ccc2c(c1)[C@]1(C(=O)N2)[C@H](c2ccc(OCCO)cc2)N2[C@H](c3ccccc3)[C@H](c3ccccc3)OC(=O)[C@H]2[C@@H]1C(=O)N1CCc2cc(OC)c(OC)cc2C1)C(=O)OC | 0.399 | 2.53 (inactive) | 0.164 (inactive) | -4.19 (inactive) | 3.7 (inactive) | 2.97 (inactive) | 0.242 (inactive) | -0.182 (inactive) | -0.368 | -0.227 | 0.0734 (inactive) | 0.78 | -2 | -1.29 (inactive) | 0.192 (inactive) | 0.492 (inactive)
O=C(c1ccccc1)N1C(=O)[C@]2(COC(c3ccc(OCCCO)cc3)=N2)Cc2ccccc21 | 0.0993 | -1.67 (inactive) | -1.96 (inactive) | 0.201 (inactive) | 0.95 (inactive) | 0.349 (inactive) | 0.107 (inactive) | -0.26 (inactive) | -1.24 | 0.0479 | 0.819 (inactive) | 0.908 | -2.14 | -5.86 (inactive) | -0.255 (inactive) | -0.361 (inactive)
CCC[C@@H]1C[C@@]1(CCC)[C@@H](NS(=O)(=O)c1cccc2cccnc12)c1ccc(Cl)cc1 | -0.0373 | 1.43 (inactive) | -0.151 (inactive) | 0.283 (inactive) | 0.908 (inactive) | 1.24 (inactive) | -0.251 (inactive) | -0.0357 (inactive) | -0.0909 | 0.0999 | 0.0535 (inactive) | -0.271 | -0.586 | -0.392 (inactive) | 0.555 (inactive) | 0.618 (inactive)
CN(C)CCCC[C@@H]1NC(=O)[C@@H]2C[C@H](C(=O)NCCCCCCN)[C@H](c3cccc(OCCO)c3)N2C1=O | -0.06 | -0.543 (inactive) | 0.124 (inactive) | -0.981 (inactive) | 0.187 (inactive) | -1.17 (inactive) | -0.459 (inactive) | -1 (inactive) | -0.851 | 0.115 | 1.57 (inactive) | 0.919 | 0.0561 | -3.85 (inactive) | -0.945 (inactive) | -0.708 (inactive)
NC(=O)NCC#Cc1ccc2c(c1)[C@]1(C(=O)N2)[C@H](c2ccc(O)cc2)N2[C@H](c3ccccc3)[C@H](c3ccccc3)OC(=O)[C@H]2[C@@H]1C(=O)O | 0.587 | 0.453 (inactive) | 0.277 (inactive) | -0.268 (inactive) | 0.237 (inactive) | 0.726 (inactive) | -0.338 (inactive) | -0.176 (inactive) | 0.772 | 0.0975 | -0.211 (inactive) | 0.157 | 0.431 | -5.27 (inactive) | 0.123 (inactive) | 0.094 (inactive)
O=C1OCCC/C=C\[C@H]2OC34C=CCN(Cc5ccccc5)C(=O)[C@H]3N(CCCO)C(=O)[C@@H]4C12 (stereo partly drawn) | -0.203 | 1.29 (inactive) | 0.794 (inactive) | 0.905 (inactive) | -1.16 (inactive) | 1.29 (inactive) | 0.625 (inactive) | 0.59 (inactive) | 1.35 | -0.0876 | 0.0652 (inactive) | -0.616 | -0.125 | -4.98 (inactive) | -0.58 (inactive) | -0.324 (inactive)
CC(C)C(=C=CC[C@@H](O)c1ccc(OCCO)cc1)C[C@@H](O)COCc1ccccc1 | 0.932 | -2.26 (inactive) | 0.189 (inactive) | -2.2 (inactive) | 0.919 (inactive) | -2 (inactive) | 1.38 (inactive) | 1.29 (inactive) | 1.55 | 0.108 | 0.372 (inactive) | 0.195 | -2.45 | -3.75 (inactive) | -1.27 (inactive) | -0.437 (inactive)
